Rows were chosen to be rich in hits. Some 1.3% of all compounds tested hit in one or more screens of this group.
AmpC inh no detg: blocks E. coli AmpC beta-lactamase in detergent-free assay; Potency, µM (titrated, usually from 57.1 µM), for the others: top-dose activity change, negative = inhibition, most hits filed as inhibitors; AmpC nitrocefin hydrolysis, absorbance 480 nm, 0.0001% Triton; AID 485341; actives 0.52% (n = 330,000);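 also: potency is read from the fitted curve at half-maximal effect; plate controls were no compound for no effect and no enzyme for full effect; nearly all actives have a fitted effect of over 20% in size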
Target sequence (P00811 whole entry, looked up): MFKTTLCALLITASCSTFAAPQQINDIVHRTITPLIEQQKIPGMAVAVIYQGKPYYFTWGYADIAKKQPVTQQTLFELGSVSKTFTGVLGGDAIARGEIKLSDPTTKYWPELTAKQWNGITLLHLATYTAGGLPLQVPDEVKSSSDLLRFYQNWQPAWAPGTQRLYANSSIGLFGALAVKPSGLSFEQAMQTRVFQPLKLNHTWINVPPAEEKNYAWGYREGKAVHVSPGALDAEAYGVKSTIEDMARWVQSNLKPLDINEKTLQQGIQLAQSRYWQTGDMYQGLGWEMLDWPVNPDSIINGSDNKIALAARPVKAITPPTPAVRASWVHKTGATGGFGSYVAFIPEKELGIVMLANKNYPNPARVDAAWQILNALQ
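AmpC (5.3 nM in the dispensed reagent) in 20 mM phosphate pH 7.0 with 0.01% (detergent screen) or 0.0001% Triton X-100 was preincubated with compounds for 15 min at room temperature. Nitrocefin was then added from an 800 uM solution, and hydrolysis was followed at 480 nm.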
VACV mCherry inh: inhibitors of vaccinia virus infection (mCherry reporter signal). AID 720579. Vaccinia virus mCherry reporter infection, fluorescence. actives 0.63% (n = 310,000). Potency, µM (top dose mostly 36.5 µM), for the others: at the highest dose activity change, negative = inhibition, hits mostly inhibitors; calls by dose curve; tested in A549 cells; also: potency is read from the fitted curve at half-maximal effect; % is scaled to controls: 0 for no effect and ±100 for the full control effect; nearly all actives have a fitted effect of over 35% in size
AMA1-RON2 inh: AMA1-RON2 (P. falciparum) interaction inhibition; AlphaScreen AMA1-biotinylated RON2 peptide binding; AID 720542; Potency, µM (series often up to 58.2 µM), without a hit: top-dose activity change, negative = inhibition, actives largely listed as inhibitors; actives 0.2% (n = 360,000);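 also: potency is read from the fitted curve at half-maximal effect; 0% = vehicle wells and -100% = peptide control; nearly all actives have a fitted effect of over 45% in size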
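AMA1 (3D7) with his tag at 25 nM final met compounds first, then biotinylated RON2 peptide at 25 nM; detection used donor plus acceptor beads, 10 µg/mL apiece, read by AlphaScreen after 30 min at room temperature.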
VACV Venus inh: vaccinia inhibition (Venus reporter) | Vaccinia virus Venus reporter expression, fluorescence | Potency, µM (highest dose often 36.5 µM), for the others: at the top dose activity change, negative = inhibition, actives largely listed as inhibitors | actives 0.46% (n = 330,000); calls by dose curve; tested in A549 cells; also: potency is read from the fitted curve at half-maximal effect; % is scaled to controls: 0 for no effect and ±100 for the full control effect; nearly all actives have a fitted effect of over 30% in size
SARS PLpro yeast-1: blocks SARS-CoV papain-like protease in a yeast assay. S. cerevisiae expressing SARS-CoV PLpro, growth rescue. Potency, µM (titrated, usually from 32.9 µM), for inactives: at the highest dose activity, positive = growth rescue, actives largely listed as activators. actives 0.19% (n = 330,000). AID 485353; calls by dose curve; also: potency is read from the fitted curve at half-maximal effect; 0% is about no effect; nearly all actives have a fitted effect of over 55% in size
AmpC detergent: blocks E. coli AmpC beta-lactamase in detergent assay; P00811; AmpC hydrolysis of nitrocefin, absorbance 480 nm, 0.01% Triton; Potency, µM (top dose mostly 114 µM), for inactives: at the top dose activity change, negative = inhibition, most hits filed as inhibitors; actives 0.041% (n = 370,000);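 also: potency is read from the fitted curve at half-maximal effect; 0% = no-compound wells and -100% = no-enzyme wells; nearly all actives have a fitted effect of over 25% in size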
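AmpC (5.3 nM in the dispensed reagent) in 20 mM phosphate pH 7.0 with 0.01% (detergent screen) or 0.0001% Triton X-100 was preincubated with compounds for 15 min at room temperature. Nitrocefin was then added from an 800 uM solution, and hydrolysis was followed at 480 nm.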
SARS PLpro yeast-2: Inhibits SARS-CoV PLP in yeast, hit validation | shares compounds with SARS PLpro yeast-1 | yeast expressing SARS-CoV PLpro, growth phenotype rescue | calls only | actives 19% (n = 1,000) | AID 652038; call rule not given here
* marks the source's active call; other numbers are inactive results; i = inactive; ? = inconclusive; · = no result given; + = active, no number; [ ] = dose if it differs, or a comment. Unless noted, calls follow the shape of the dose curve; as a rule, active = well fitted curve in the direction sought with a large enough effect; inconclusive = small, poorly fitted or top-dose-only effect, or another doubt; inactive = no such curve, though single readings can be large; an effect the other way counts as inactive or inconclusive.

SMILES	AmpC inh no detg	VACV mCherry inh	AMA1-RON2 inh	VACV Venus inh	SARS PLpro yeast-1	AmpC detergent	SARS PLpro yeast-2
COc1cc(C2c3cc4c(cc3OC(NNC(N)=S)C2C)OCO4)cc(OC)c1OC (stereo not given)	·	2.8µM*	19%	?	·	·	·
CCC1C/C(=C/c2ccco2)C(=O)/C(=C/c2ccco2)C1 (stereo not given)	-37%	·	·	·	-25%	?	·
COc1ccc(CN2CCC3(CC2)c2ccccc2[C@@H](NC(=O)c2ccccc2)[C@@H]3O)cc1O	·	i	·	-10%	·	·	·
CCCCCCOC(=O)C(C#N)c1nc2ccccc2nc1N1CCN(C)CC1 (stereo not given)	146%	·	-15%	·	?	?	i
COCC(=O)Nc1cc(C(=O)N2CCN(c3ccccc3)C(=O)C2)cc2nc(-c3ccccc3)n(C)c12	·	-13%	·	-5%	·	·	·
Cc1cc(C(=O)OCC(=O)N2CC(=O)Nc3ccccc32)c(C)n1-c1ccc(F)cc1	-12%	0%	8%	-22%	4µM*	-18%	?
Cc1cccc(C)c1NC(=O)CN(C)C(=O)c1ccccc1SCC(=O)N1CCCC1	-2%	-5%	46%	-10%	14µM*	6%	i
Cc1ccc(OCC(=O)Nc2ccc(Cl)cc2C(=O)c2ccccc2)cc1	-20%	-17%	-3%	-15%	1%	-2%	·
CO[C@H]1[C@H](NC(=O)c2ccco2)c2ccccc2C12CCN(Cc1cnc(N(C)C)s1)CC2	·	-5%	·	-1%	·	·	·
COc1ccc(C(=O)Oc2ccc(=O)n(-c3ccccc3)n2)cc1	27%	·	5%	·	·	?	+
Cc1c(C)c2c(C)[nH]nc2oc1=O	-5%	-15%	1%	-10%	?	-2%	i
CC(=NNC(=S)N1CCC1)c1ccccn1	·	?	-34%	?	·	·	·
CC1=C2CCCC[C@@]23C2C(=O)N(C)C(=O)[C@@H]2ON3OC1 (stereo not given in full)	·	-8%	-3%	3%	·	·	·
O=C(NN=C1CCCCCC1)c1cc2ccccc2cc1O	-48%	·	157%	·	0%	2%	·
Cc1ccc(C2=NC(C)(C)NC2=O)cc1	-9%	·	5%	·	?	?	i
COc1ccc([C@@]23Oc4cc(OC)cc(OC)c4[C@]2(O)[C@H](O)[C@H](C(=O)N(C)C)[C@H]3c2ccccc2)cc1	·	+	19%	0.0001µM*	·	·	·
CC(C)(C)OC(=O)C[C@H]1C/C=C\C[C@@H](CC(=O)N[C@@H](CO)Cc2ccccc2)C(=O)NC[C@H](c2ccccc2)OC1=O	104%	i	18%	-5%	3.5µM*	·	i
CN1/C(=C\C(=S)NC(=O)c2ccccc2Cl)C(C)(C)c2ccccc21	-34%	-9%	-15%[11.6 µM]	23%	?	-1%	+
CCOC(=O)C(C)/C(C)=N/NC(N)=S (stereo not given)	-33%	22µM*	97%	?	?	-9%	+
Cn1nnnc1Sc1ncnc2scc(-c3ccc(Br)cc3)c12	-5%	·	·	·	4%	·	·
CCc1nnc(NC(=O)c2ccc(S(=O)(=O)N(CC(C)C)CC(C)C)cc2)o1	-6%	-14%	-10%	?	?	-1%	+
COc1ccc(NC(=O)CN2CCOCC2)cc1S(=O)(=O)N1CCCCC1	-5%	-15%	-13%	-11%	?	8%	i
COc1cccc2nccc(/C=C/c3ccc(N(C)C)cc3)c12	·	-19%	·	44%	·	·	·
C=CCn1c(O)c(N=NC(=S)Nc2cccc(C)c2)c2ccccc21	10%	-23%	-30%	-28%	?	?	+
COc1cccc(C(Nc2ccccn2)c2oc(CO)cc(=O)c2O)c1 (stereo not given)	-25%	·	-19%	·	11µM*	-13%	i
SMILES	AmpC inh no detg	VACV mCherry inh	AMA1-RON2 inh	VACV Venus inh	SARS PLpro yeast-1	AmpC detergent	SARS PLpro yeast-2
COC(=O)c1ccc(CN2C[C@H](Sc3ccccn3)C[C@H]2C(=O)N(C)C)cc1	·	-2%	·	7%	·	·	·
CN(CC(=O)NC(=O)NCc1ccccc1)Cc1ccc(Cl)cc1	-9%	-14%	16%	-15%	11%	-13%	·
Cc1ccc(O)c(N=NC2=C(O)CC(C)(C)CC2=O)c1	-16%	?	-25%	?	18µM*	0%	+
O=C1CC(C(=O)N2CCCC(c3nc(-c4ccncc4)ncc3-c3ccccc3)C2)C2(CCCCC2)O1 (stereo not given)	·	-14%	·	0%	·	·	·
Cc1cc(OCC(=O)NC(C)(C)C)ccc1Cl	-14%	i	23%	-14%	?	-8%	i
COc1cc(NC(=O)Cn2c(C)cc3ccccc3c2=O)cc(OC)c1OC	-19%	-17%	10%	-6%	13µM*	9%	i
CN(C)CCCN(C(=O)c1ccc(S(=O)(=O)N2CCCCCC2)cc1)c1nc2ccc(F)cc2s1	177%	-23%	0%	-25%	?	-2%	i
Cc1cccc(C)c1NC(=O)Cn1c(=O)c(N2CCCCC2)c(N)n(C)c1=O	-13%	-1%	-9%	-9%	11µM*	·	i
Cc1ccc2ccc(C(Nc3ccccc3)c3ccccc3)c(O)c2n1 (stereo not given)	·	?	47%	?	·	·	·
CCCCN1CNC(=S)N(Cc2ccccc2)C1	-17%	-2%	-9%	-19%	?	-9%	i
O=C1OCCN1C(=O)[C@H]1[C@H](c2ccccc2)C(c2cccc(Cl)c2)=NN1c1ccccc1	-17%	-8%	48%	-13%	?	·	+
COc1cccc(-c2nc3cc(SC)ccc3cc2CN(C(=O)c2sccc2C)C2CC2)c1	·	i	·	-14%	·	·	·
COc1ccc(-c2cc(N3C(=O)Nc4ccccc4N3O)n[nH]2)cc1OC	8%	-13%	-11%	2%	12%	-7%	·
COc1cccc(C2(CC(=O)N3CCN(c4ccccn4)CC3)CC(=O)N(C3CCCC3)C2=O)c1 (stereo not given)	·	-1%	·	-17%	·	·	·
COc1ccc(C[C@@H](NS(=O)(=O)c2ccc(C(=O)O)cc2)C(=O)O)cc1	-4%	·	·	·	2%	?	·
CCCCN(C(=O)CSc1nnc(-c2ccc(OC)cc2)n1CC)c1c(N)n(Cc2ccccc2)c(=O)[nH]c1=O	5%	i	-5%	-3%	?	-1%	i
COc1cc2nc(CN3CCN(S(=O)(=O)c4ccccc4)CC3)[nH]c(=O)c2cc1OC	37%	i	9%	-18%	-1%	?	·
CC(=O)[O][Hg][c]1ccccc1	·	20µM*	·	?	·	·	·
COc1cccc(C2c3[nH]c4ccccc4c3CCN2Cc2cccn2-c2ncccn2)c1 (stereo not given)	24%	·	-26%	·	0%	6%	·
